{"source": "PubChem BioAssay (NCI)", "note": "About 83,000 compounds went through this panel and 20% of them were active in at least one assay; those are over-represented in the sample as a whole.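 Note: values are percent growth. 100 is the growth of untreated cells, values between 100 and 0 indicate rising inhibition; between -100 and 0 indicates cell death.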 Unmarked numbers belong to inactive results. Activity calls are given as the source filed them. Rule for the calls: active = growth percent below 10; inactive = the rest.", "data": [{"tested_on": "HL-60(TB) leukemia", "assay": "NCI-60 one-dose screen, 48 h (100 = growth as untreated, 0 = no growth, -100 = all killed)", "conditions": "10 µM unless noted", "values": [{"smiles": "CCN1CCN(Cc2ccc(Cc3ncc(F)c(-c4cc(F)c5nc(C)n(C(C)C)c5c4)n3)nc2)CC1", "growth": "27.3%"}, {"smiles": "COc1ccc(/C=C/c2nc(NCCCN(C)C)c3ccccc3n2)cc1", "growth": "88.3%"}, {"smiles": "CC/C(=C\\c1ccc(N(C)C)cc1)c1ccncc1", "growth": "29.5%"}, {"smiles": "COc1cc(-c2csc(NC(=O)c3cc(C(F)(F)F)cc(C(F)(F)F)c3)n2)cc(OC)c1OC", "growth": "29.6%"}, {"smiles": "COc1ccc(/C(C)=C(\\c2ccc(Cl)cc2)c2ccc(OCCN3CCCCCC3)cc2)cc1", "growth": "25.8%"}, {"smiles": "Nn1c(CN2CCN(c3cc4c(cc3F)c(=O)c(C(=O)O)cn4C3CC3)CC2)n[nH]c1=S", "growth": "101%"}, {"smiles": "COc1cc(/C=C/c2cc(/C=C/c3ccc(O)c(OC)c3)n(C(=O)Cc3ccccc3)n2)ccc1O", "growth": "-9.93% (active)"}, {"smiles": "COc1cc(-c2ccc(-c3ccc(C(=N)N)cc3)s2)cc(OC)c1OC", "growth": "3.15% (active)"}, {"smiles": "CC(CO)(CO)C(=O)O", "growth": "108%"}, {"smiles": "O=C1/C(=C\\c2cccn2C(=O)c2ccccc2)c2ccccc2N1c1c(Cl)cccc1Cl", "growth": "9.37% (active)"}, {"smiles": "Cc1cc(-c2cc(C)c(O)c(C)c2)cc(C)c1O", "growth": "63.6%"}, {"smiles": "CNC(=O)c1cc(Oc2ccc3nc(NC(=O)Nc4ccc(F)cc4F)sc3c2)ccn1", "growth": "98.3%"}, {"smiles": "COC(=O)c1ccc(C)cc1", "growth": "106%"}, {"smiles": "O[C@@H]1CCO[C@H](c2ccc3ccccc3c2)C1", "growth": "102%"}, {"smiles": "CCCCCCCCCCOC(C)=O", "growth": "107%"}, {"smiles": "N#Cc1ccc(NC(=O)Nc2nc3ccc(OC(F)(F)F)cc3s2)cc1", "growth": "-47% (active)"}]}]}
